This is a sample that favours compounds with a hit; in the whole collection about 2.3% have one here.
Nrf2 inh: Nrf2 qHTS screen for inhibitors; A549 ARE-Fluc reporter, luciferase luminescence, 18-24 h; 2.1% of 360,000 active; Potency, µM (top dose mostly 46 µM), for the others: top-dose activity change, negative = inhibition, usual class: inhibitors; further: potency means the concentration at half of the fitted maximal effect; on the % scale 0 is the no-effect control and ±100 the full control effect; nearly all actives have a fitted effect of over 60% in size
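Quantitative HTS in A549 cells stably bearing an antioxidant response element-firefly luciferase construct. Inhibition of Nrf2-driven transcription was scored by luminescence after 18-24 h of compound exposure at 37 °C.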
Mito fusion yeast: qHTS Assay for Small Molecule Inhibitors of Mitochondrial Division or Activators of Mitochondrial Fusion. S. cerevisiae fusion-defective mutant growth rescue, CellTiterGlo 48 h. Potency, µM (series often up to 46.1 µM), without a hit: top-dose growth rescue (activation), actives largely listed as activators. 0.23% of 320,000 active; further: potency means the concentration at half of the fitted maximal effect; % of control where 0% means no effect; nearly all actives have a fitted effect of over 45% in size
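Growth-rescue viability read-out: after 48 h at the non-permissive 37C in glycerol/ethanol YPEG, yeast mitochondrial fusion mutants are measured by CellTiterGlo luminescence; compounds (23 nl pinned per well) restoring growth score as division inhibitors or fusion activators.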
Nrf2 ARE act: qHTS of Nrf2 Activators. AREc32 ARE-luciferase reporter (MCF7-derived line), luminescence, 24 h. Potency, µM (titrated, usually from 46.1 µM), inactives show top-dose activation, most hits filed as activators. 0.31% of 410,000 active; further: potency means the concentration at half of the fitted maximal effect; % of control where 0% means no effect; nearly all actives have a fitted effect of over 65% in size
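AREc32_Fluc, 1000 cells/well, OPTI-MEM + 5% FBS, o/n 37 deg C 5% CO2; 23 nL cpd by pin tool, 24 hr; Steady-Glo 30 min RT, luminescence.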
GRP78 ERSR act: qHTS for Inducers of the Endoplasmic Reticulum Stress Response (ERSR) in Human Glioma: qHTS; U87-MG GRP78 promoter luciferase reporter, 16 h; Potency, µM, for inactives: at the top dose activation, hits mostly activators; 0.02% of 420,000 active; AID 602332, 2012; further: potency means the concentration at half of the fitted maximal effect; series mostly up to about 76 µM; % of control where 0% means no effect; nearly all actives have a fitted effect of over 35% in size
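Stably transfected U87-MG human glioma cells carrying a GRP78-based luminescent sensor were seeded at 1000 cells/well, pin-dosed with compounds and incubated 16 h. Luciferase reagent was then added, and end-point luminescence was read after 10 min at room temperature.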
A549 tox: Nrf2 qHTS screen for inhibitors: counterscreen for cytotoxicity. Potency, µM (top dose mostly 46 µM), for inactives: at the top dose activity change, negative = cytotoxicity, actives largely listed as inhibitors. A549 ARE-Fluc cells, CellTiter-Fluor viability, 18-24 h. 0.16% of 390,000 active; further: potency means the concentration at half of the fitted maximal effect; on the % scale 0 is the no-effect control and ±100 the full control effect
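A549 ARE-Fluc cells in 5% FBS OPTI-MEM, 5000 cells/well, rested 2 h then exposed to compounds in concentration-response for 18-24 h at 37 °C. Viability by CellTiter-Fluor fluorescence (Ex 405/Em 525) after 30 min; luciferase luminescence (BugLite, 15 min, RT) read afterwards.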
miR-21 act: qHTS Assay for Modulators of miRNAs and/orActivators of miR-21; HeLa miR-21 FLuc reporter, luciferase, 48 h; Potency, µM (series often up to 38.3 µM), inactives show top-dose activity change, positive = activation, most hits filed as activators; 340,000 tested, under 10 active;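 further: % of control where 0% means no effect; miR-21 action dims this reporter so a rising signal means less miR-21 action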
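Using DMEM plus 10% FBS, HeLa miR-21-FLuc cells are incubated with test compounds (final up to about 40uM) for 48 hours; firefly luciferase signal is then imaged following reagent-mediated lysis.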
Active calls of the source: *; ? = inconclusive; . = not tested or not shown. The call rests on the fitted dose curve; in most records, active means well fitted curve in the direction sought with a large enough effect; inconclusive means small, poorly fitted or top-dose-only effect, or another doubt; inactive means no such curve, though single readings can be large; an effect the other way counts as inactive or inconclusive.

SMILES | Nrf2 inh | Mito fusion yeast | Nrf2 ARE act | GRP78 ERSR act | A549 tox | miR-21 act
COc1ccc(OC)c(NC(=O)c2nc(S(=O)(=O)Cc3ccc(F)cc3)ncc2Cl)c1 | ? | . | 2.8% | -10.0% | ? | 11.7µM*
O=C(CSc1nc2ccccc2c(=O)n1CCCN1CCOCC1)Nc1ccc(F)c(Cl)c1 | -24.1% | . | 0.3% | -2.3% | -26.6% | .
Cc1csc2c(N3CCN(C(=S)Nc4ccc(F)cc4F)CC3)ncnc12 | 18.4µM* | -0.4% | 0.6% | -3.9% | -5.0% | 2.7%
O=C1CCCC2=C1C1(CCCC1)N=C(Nc1nc3ccccc3n1Cc1ccccc1)N2 | 16.4µM* | . | . | . | -6.0% | .
CCN1CCN(C(=O)C23CCC(C)(C(=O)C2Br)C3(C)C)CC1 (configuration not stated) | 19.1% | 1.4% | -0.5% | -2.3% | 12.5% | -3.0%
CS(=O)c1nc(-c2ccc(Br)cc2)cc(-c2ccccc2)c1C#N (configuration not stated) | 14.6µM* | ? | 0.1% | -0.6% | ? | 15.2%
c1ccc(CSc2nnc(Cc3ccccn3)o2)cc1 | 28.3% | -1.6% | 2.3% | 1.4% | 3.1% | -35.0%
C(=N\Nc1nc(N2CCCCCC2)nc(N2CCCCCC2)n1)/c1ccccc1 | -15.4% | -4.3% | -1.0% | 0.0% | 7.2% | -3.4%
O=C(Nc1ccc(Br)cn1)c1coc(=O)c(Br)c1 | ? | -3.1% | 17.8µM* | -4.1% | -1.5% | -8.8%
CCN(CC)CCCNc1nc(N)c([N+](=O)[O-])c(NCCO)n1 | 14.2% | 1.9% | 0.2% | -3.1% | -2.6% | 1.5%
CCCOc1ccc(-c2nnn(CC(=O)OCC)n2)cc1 | -1.6% | -0.1% | -0.4% | -5.2% | -3.0% | 0.5%
CC(C)(C)OC(=O)N(CCc1ccccc1)Cc1ccccc1OCc1cccc(NC(=O)C2CC2)c1 | 20.6µM* | . | 5.3% | 0.5% | -11.3% | .
COc1ccc(C)cc1S(=O)(=O)N1CCCC(C(=O)N2CCN(c3ccccc3)CC2)C1 (configuration not stated) | 25.9µM* | 2.5% | -0.6% | -3.5% | 1.3% | 24.4%
Cc1csc2c(N3CCN(C(=O)Nc4ccccc4)CC3)ncnc12 | 8.2µM* | -6.4% | 4.0% | -3.4% | -2.6% | 0.8%
CC1(C)Cc2c(c(N3CCOCC3)nc3sc4c(NCc5ccco5)nnnc4c23)CS1 | ? | 28.4% | 4.6% | 0.0% | -11.1% | -17.5%
Cc1ccccc1NC(=O)Nc1ccccn1 | ? | -0.1% | 28.6% | 1.1% | -5.6% | -36.4%
CN(CCOc1ccc(Cl)cc1)C(=O)c1cc(S(=O)(=O)N2CCOCC2)ccc1N1CCCC1 | -24.0% | -16.0% | -0.5% | -5.3% | -15.8% | .
CCc1ccccc1NC(=O)c1ccc(Cn2nc(N3CCN(c4ccccc4)CC3)ccc2=O)o1 | ? | . | -1.2% | -2.2% | -8.5% | 24.2%
CC(C)(C)c1ccc(-n2ncc3c2CCCC3NC(=O)c2cnccn2)cc1 (configuration not stated) | ? | 16.7% | 5.1% | 1.1% | -12.2% | -10.6%
CC1CCC(NC(=O)c2ccc(CS(=O)(=O)c3c(Cl)cccc3Cl)o2)CC1 (configuration not stated) | ? | . | 7.9% | -0.3% | -20.7% | 12.4%
CCC1(c2ccc(F)cc2)NC(=O)N(CC(=O)N2CCN(S(=O)(=O)c3ccc(C)cc3C)CC2)C1=O (configuration not stated) | 18.4µM* | . | 6.3% | 0.6% | -22.1% | .
COc1ccc(C(=O)Nc2cc3c(oc2=O)CCCC3=O)cc1 | ? | ? | -0.2% | 1.6% | 0.1% | -30.6%
Cc1ccc(-c2nnc(N3CCOCC3)c3ccccc23)cc1S(=O)(=O)NCc1cccnc1 | -14.9% | 9.3% | 1.0% | -1.0% | -0.1% | -1.9%
Cc1ccc(Nc2nc3nonc3nc2Nc2cccc(C(F)(F)F)c2)cc1Cl | 3.26µM* | . | -1.6% | 10.4% | 7.31µM* | ?
Cc1occc1C(=O)N1N=C(C2CC2)CC1(O)C(F)(F)F (configuration not stated) | 3.8% | 1.0% | 0.2% | -1.3% | -0.6% | -12.5%
SMILES | Nrf2 inh | Mito fusion yeast | Nrf2 ARE act | GRP78 ERSR act | A549 tox | miR-21 act
CCOc1ccc(C(=O)N[C@H](C(=O)Nc2ccc(OC)c(S(=O)(=O)N3CCOCC3)c2)C(C)C)cc1 | -17.4% | 11.0% | -0.6% | -5.7% | 2.4% | -1.5%
O=C(NCCNc1ccc([N+](=O)[O-])cc1C(F)(F)F)c1ccc(F)cc1 | 20.6µM* | 20.1% | 2.4% | -1.6% | ? | 16.3%
CC(=O)Nc1ccc(NC(=O)C2CCN(C(=O)c3ccc([N+](=O)[O-])cc3)CC2)cc1 | -10.3% | 13.5% | -0.6% | -2.0% | 0.2% | 0.0%
COc1cc(CC(=O)Nc2nc(-c3ccccc3)c(C(C)=O)s2)cc(OC)c1OC | 20.6µM* | -5.6% | 0.8% | -3.5% | -11.4% | 29.2%
CCCC(c1nnnn1C(C)(C)C)N1CCN(Cc2ccccc2OC)CC1 (configuration not stated) | 2.9% | 18.6% | -0.1% | -5.3% | -2.9% | -0.6%
CCCCc1cc(O)c(CCCC)c(O)c1 | . | 16.5% | ? | 22.4µM* | 0.3% | -40.2%
CCCC(c1nnnn1C1CCCC1)N1CCN(c2ccccc2F)CC1 (configuration not stated) | -6.6% | 8.91µM* | -0.6% | -6.6% | 0.1% | -7.5%
CC(C)(C)c1ccc(C(=O)Nc2nnc(SCC(=O)NCC3CCCO3)s2)cc1 (configuration not stated) | 10.3µM* | 0.8% | -0.3% | -6.9% | -10.2% | -30.9%
O=C(COC(=O)c1ccc2[nH]c3c(c2c1)CCCC3)Nc1ccccc1Cl | ? | -4.3% | -0.5% | -2.4% | -2.0% | 0.7%
O=C(c1ccc(Cl)cc1)N(c1ccccn1)C1CCCCC1 | 1.4% | 4.4% | -0.5% | -4.0% | 0.8% | 1.1%
COc1ccc(C(=O)NC(C)c2ccccc2)cc1Br (configuration not stated) | -15.6% | 0.8% | -0.3% | -1.5% | 3.1% | -4.3%
Oc1ccc(CNc2ccc(F)cc2)c2cccnc12 | 7.31µM* | 1.7% | -0.1% | -0.3% | ? | 25.8%
O=C(Nc1ccccn1)Nc1ccccc1[N+](=O)[O-] | 20.9% | 4.7% | 3.98µM* | 7.9% | -0.3% | -60.7%
CCOc1ccc(Oc2ccccc2NS(=O)(=O)c2ccc(CCC(=O)O)cc2)cc1 | 10.3µM* | 1.6% | -0.9% | -3.2% | -13.7% | .
O=C(Nc1ccccc1C(=O)N1CCN(c2cccc(Cl)c2)CC1)C1=CSCCO1 | ? | 35.5µM* | -0.2% | -3.4% | -7.8% | 9.6%
CCOc1ccc2nc(N3CCC(C(=O)N4CCN(c5ccccn5)CC4)CC3)sc2c1 | 16.4µM* | 2.6% | 3.1% | ? | -18.1% | 9.5%
FC(F)(F)c1cccc(N2CCN(C(=S)NC3CCCC3)CC2)c1 | 23.1µM* | 2.3% | -0.1% | -3.4% | -16.6% | 19.9%

Bioassay records as filed in PubChem.
